Source: PubChem
Sampled rows, rich in hits. Any-hit rate of the full collection: about 3.3%.
Sm TGR block: blocks Schistosoma mansoni thioredoxin glutathione reductase | Potency, µM (top dose mostly 114 µM), inactives show at the highest dose activity change, negative = inhibition, usual class: inhibitors | 360,000 compounds, 3% hits | purified TGR, DTNB reduction, TNB absorbance 405 nm | AID 485364; further: nearly all actives have a fitted effect of over 60% in size
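TGR 20 nM + NADPH 100 uM (dispensed conc.), cpd preinc 15 min RT; start with NADPH (500 uM addition) then DTNB (15 mM addition). Kinetic TNB absorbance, 405 nm filter. Four-parameter Hill fit across titration.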
AmpC no deterg: AmpC beta-lactamase inhibition without detergent; P00811; AmpC nitrocefin hydrolysis, absorbance 480 nm, 0.0001% Triton; Potency, µM (doses to about 57.1 µM), inactives show at the top dose activity change, negative = inhibition, usual class: inhibitors; 330,000 compounds, 0.52% hits; AID 485341;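 further: plate controls were no compound for no effect and no enzyme for full effect; nearly all actives have a fitted effect of over 20% in size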
Target sequence (P00811 whole entry, looked up): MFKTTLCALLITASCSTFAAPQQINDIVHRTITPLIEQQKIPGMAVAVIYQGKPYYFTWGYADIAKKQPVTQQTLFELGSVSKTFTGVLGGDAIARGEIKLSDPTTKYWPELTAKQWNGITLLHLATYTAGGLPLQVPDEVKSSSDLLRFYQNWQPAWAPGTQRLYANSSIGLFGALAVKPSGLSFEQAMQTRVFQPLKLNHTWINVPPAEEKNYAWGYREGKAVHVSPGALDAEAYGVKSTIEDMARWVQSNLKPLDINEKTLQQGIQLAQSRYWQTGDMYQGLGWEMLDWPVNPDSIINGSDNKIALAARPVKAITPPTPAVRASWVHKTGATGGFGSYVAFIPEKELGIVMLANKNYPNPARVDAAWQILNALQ
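AmpC (5.3 nM in the dispensed reagent) in 20 mM phosphate pH 7.0 with 0.01% (detergent screen) or 0.0001% Triton X-100 was preincubated with compounds for 15 min at room temperature. Nitrocefin was then added from an 800 uM solution, and hydrolysis was followed at 480 nm.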
AmpC inh detg: blocks E. coli AmpC beta-lactamase in detergent assay | AmpC hydrolysis of nitrocefin, absorbance 480 nm, 0.01% Triton | Potency, µM (titrated, usually from 114 µM), for the others: top-dose activity change, negative = inhibition, usual class: inhibitors | 370,000 compounds, 0.041% hits;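 further: 0% = no-compound wells and -100% = no-enzyme wells; nearly all actives have a fitted effect of over 25% in size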
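AmpC (5.3 nM in the dispensed reagent) in 20 mM phosphate pH 7.0 with 0.01% (detergent screen) or 0.0001% Triton X-100 was preincubated with compounds for 15 min at room temperature. Nitrocefin was then added from an 800 uM solution, and hydrolysis was followed at 480 nm.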
Active calls of the source: *; u = inconclusive; x = no result shown; [ ] = another dose, or the depositor's remark. The call rests on the fitted dose curve; in most records, active means well fitted curve in the direction sought with a large enough effect; inconclusive means small, poorly fitted or top-dose-only effect, or another doubt; inactive means no such curve, though single readings can be large; an effect the other way counts as inactive or inconclusive. Unless noted, on the % scale 0 is the no-effect control and ±100 the full control effect; potency means the concentration at half of the fitted maximal effect.

SMILES	Sm TGR block	AmpC no deterg	AmpC inh detg
CCC(Oc1ccccc1F)C(=O)Nc1c(C(=O)c2ccccc2)oc2ccccc12 (stereo not drawn)	13%	x	24%
CCOC(=O)/C=C/C(=O)Nc1ccc(S(=O)(=O)N2CCCCCC2)cc1	u	-36%	-3%
COc1ccccc1N1CCN(C(=O)Cn2c(=O)nc(-c3ccccc3)c3ccccc32)CC1	-9%	x	8%
COc1ccc(CNC(=O)C(CCSC)NS(=O)(=O)c2ccc3c(c2)oc(=O)n3C)cc1 (stereo not drawn)	5%	x	14%
COc1cc(/C=N/NC(=O)CNC(=O)/C=C/c2ccco2)cc(OC)c1OC	50µM*	-12%	-8%
Cc1cc(C)c(NC(=O)c2c(C)oc3c2C2=NCCN2C=N3)c(C)c1	-5%	x	23%
Cc1ccc(NC(=O)C2CC(=O)Nc3ncnn32)c(C)c1 (stereo not drawn)	56µM*	-17%	u
Cn1cccc1C(=O)NC(=O)CSc1nc2ccccc2s1	-27%	16µM*	-2%
Cc1ccc(Sc2c([N+](=O)[O-])ncn2C)cc1	u	-19%	-12%
Cc1ccc(S(=O)(=O)c2nc(-c3ccccc3)oc2N2CCC(C(N)=O)CC2)cc1	14µM*	16%	-2%
Cc1ccc(Cl)cc1NC(=O)c1oc2c(c1C)-c1[nH]ncc1CC2	0%	x	16%
CC1(C)Cc2c(c(-c3ccco3)nc3sc4c(NCCO)ncnc4c23)CO1	14µM*	-4%	9%
COc1ccc(S(=O)(=O)n2nc(OC(C)=O)cc2N(C(C)=O)C(C)=O)cc1	22µM*	-10%	0%
O=C(Cc1ccccc1)NCCSCc1ccco1	-28%	-12%	-9%
O=C(c1ccco1)n1c(=S)nc2ccccn21	50µM*	2%	-5%
CC(=O)c1ccc(N2CCN(C(=O)c3cn(C)c(=O)c4c3c3ccccc3n4C)CC2)cc1	0%	x	18%
NC(=O)C1CCN(c2oc(-c3ccccc3)nc2S(=O)(=O)c2ccc(Br)cc2)CC1	u	54%	4%
O=C(NC1CCCCC1)C(c1ccncc1)N(Cc1ccc(F)cc1)C(=O)c1ccccn1 (stereo not drawn)	-36%	70%	-2%
COCCCNC(=O)CS(=O)Cc1nc(-c2cccc(C)c2)oc1C (stereo not drawn)	u	x	4%
CCCOc1ccc(N2C(=O)CC(NNC(=O)c3ccc(COc4ccccc4)o3)C2=O)cc1 (stereo not drawn)	u	10%	3%
O=C(CCl)N(C1CCCC1)C1CCS(=O)(=O)C1 (stereo not drawn)	16µM*	-4%	u
CC(C)c1cnc2c(c1SCC(=O)c1ccccc1)c(=O)n(C)c(=O)n2C	-10%	x	1%
CCC(=O)OC1(C)C(=O)C=C2C=C(c3ccsc3)OC=C2C1=O (stereo not drawn)	32µM*	-36%	-8%
CC(C(=O)N1CCCC1)N(C)CC(=O)Nc1cccc(F)c1 (stereo not drawn)	8.9µM*	-14%	0%
Cc1nn(-c2cccc(Cl)c2)c2nc(-c3cccnc3)cc(C(F)(F)F)c12	9%	x	17%
SMILES	Sm TGR block	AmpC no deterg	AmpC inh detg
O=C(CCn1cnnn1)Nc1ccc(Cl)c(Cl)c1	x	-4%	5%
O=C(Cn1c(=O)n(-c2ccccc2)c(=O)c2c3c(sc21)CCC3)c1ccc(Br)cc1	1%	x	8%
Cc1c(Cl)cccc1NC(=O)CSc1ncccc1C(=O)Oc1ccccc1Cl	-8%	x	-4%
COc1ccc(NC(=O)Cn2c(=O)n(-c3ccccc3)c(=O)c3c4c(sc32)CCCC4)cc1	6%	x	17%
C#CCNC(=O)C1=C[C@@H](C2CCCCC2)C[C@@H](OCCCCO)O1	13µM*	80%	-3%
Cc1oc2ccc(O)c(CN(C)C)c2c1C(=O)c1ccccc1	-1%	-23%	-3%
O=C(Nc1nnc(SCc2ccc(F)cc2)s1)C1Cc2ccccc2CN1C(=O)c1ccco1 (stereo not drawn)	-34%	-36%	0%
COc1ccc(-c2nc(CS(=O)CC(=O)NCc3ccccc3Cl)c(C)o2)cc1OC (stereo not drawn)	-21%	x	8%
COc1ccc(CC(=O)Nc2c(C(=O)Nc3ccccc3F)oc3ccccc23)cc1	2%	x	7%
CC(C)CCN1C(=O)c2ccccc2CC1(C)C(=O)NC1CCC(C)CC1 (stereo not drawn)	0%	x	19%
CC1CCCCC1NC(=O)COC(=O)c1c2c(nc3ccccc13)/C(=C/c1ccco1)CC2 (stereo not drawn)	14µM*	16µM*	u
COc1cccc(-n2c(=O)c3c(C)c(C)sc3n(CC(=O)Nc3ccccc3OC)c2=O)c1	13%	x	14%
Cc1ccc(NC(=O)c2ccc(Cl)c(N3C(=O)C=CC3=O)c2)cc1	0.56µM*	-37%	-2%
O=C(C1CCCN(C2CC(=O)N(c3ccc(F)cc3)C2=O)C1)N1CCCC1 (stereo not drawn)	u	-6%	5%
CCc1ccc(-c2nc(CS(=O)CC(=O)NCCN3CCCCCC3)c(C)o2)cc1 (stereo not drawn)	u	147%	6%
CCCCCCCCCC[N+](C)(C)CC/C=C1/c2ccccc2Sc2ccc(Cl)cc21	18µM*	125%	-15%
CS(=O)(=O)N(CC(=O)Nc1ccc2c(c1)OCO2)c1ccccc1	0%	-14%	-6%
O=C(N/C=C/c1ccco1)Nc1cccc(Cl)c1	45µM*	-52%	-12%
COc1ccc(CNC(=O)c2ccc3c(c2)nc2n3CCC(C)C2)c(OC)c1 (stereo not drawn)	4%	x	-3%
Cc1[nH]c2ccccc2c1C(c1ccccn1)c1c(C)[nH]c2ccccc12	5.6µM*	34%	2%
O=C(CSc1nc(-c2ccco2)cc(C(F)(F)F)n1)N1CCN(c2ccc(Cl)cc2)CC1	-14%	5%	u
CC(=O)O[C@H]1CC(C)(C)C(=C=C/C(C)=C/C=C/C(C)=C/C=C/C=C(C)/C=C/C=C(\C)C(=O)C[C@@]23O[C@]2(C)C[C@@H](O)CC3(C)C)[C@](C)(O)C1	3.2µM*	164%	3%
O=C(NCCN1CCCC1)c1ccc(Cn2c(=S)[nH]c3ccc(Br)cc3c2=O)cc1	-7%	-5%	4%
COc1ccccc1NC(=O)N(Cc1ccco1)Cc1cc2cccc(C)c2[nH]c1=O	-8%	-7%	-5%
COc1ccc(N(C(=O)CCl)C(C(=O)NC2CCCCC2)c2cccnc2)cc1 (stereo not drawn)	14µM*	127%	-11%
SMILES	Sm TGR block	AmpC no deterg	AmpC inh detg
CC(=O)c1ccc(Nc2c([N+](=O)[O-])ccc3nonc23)cc1	-14%	-16%	4%
Cn1c(=NC(=O)CCl)sc2ccccc21	25µM*	-13%	-6%
O=C(O)c1ccc(C2Nc3ccccc3-c3nnc(SCc4ccc(Cl)cc4)nc3O2)cc1 (stereo not drawn)	-7%	x	20%
CCn1cc(C(=O)N(C)c2ccc(C(C)C)cc2)c2cc(OC)c(OC)cc2c1=O	12%	x	3%
COc1ccc(NC(=O)C2CCC(CNS(=O)(=O)c3ccc4c(c3)C(C)(C)C(=O)N4C)CC2)cc1 (stereo not drawn)	0%	x	-5%
CCc1ccc(NC(=O)Cn2c(-c3cncs3)nc3ccccc32)cc1	-1%	x	-5%
CCCCc1ccc(-n2nc3cc(C)c(NC(=O)c4ccc(C#N)cc4F)cc3n2)cc1	5%	x	0%
